This is an account of results in PubChem BioAssay (NCATS).

SMILES strings stand for the structures. “And” between values parts separate entries of the source, which are not always exact repeats. Equal entries are not always repeated. Results filed as inconclusive are left out. A structure can be active in one record and inactive in another. The source made the active and inactive calls. Calls come from the whole dose curve; as a rule, active = well fitted activation curve with a large enough effect in the signal ratio; inconclusive = small, poorly fitted or top-dose-only effect, or effect the other way, or a change in a side signal; inactive = flat fitted curve, though single readings scatter; the % refers to the signal ratio.
Potency is the fitted concentration of half-maximal effect.

The nature of the test: qHTS assay for small molecule agonists of the antioxidant response element (ARE) signaling pathway (AID 651741). For activation: % of control where 0% means no effect. The conditions noted are these: HepG2 ARE-bla reporter, beta-lactamase FRET ratio, 16 h; series mostly up to 96 µM; activation: at the top concentration. The text has this: National Center for Advancing Translational Sciences [NCATS]
NIH Chemical Genomics Center [NCGC]
U.S. Environmental Protection Agency [EPA]
National Institutes of Environmental Health Sciences [NIEHS]
National Toxicology Program [NTP]
Oxidative stress has been implicated in the pathogenesis of a variety of diseases ranging from cancer to neurodegeneration. The antioxidant response element (ARE) signaling pathway plays an important role in the amelioration of oxidative stress. The CellSensor ARE-bla HepG2 cell line (Invitrogen) can be used for analyzing the Nrf2/antioxidant response signaling pathway. Nrf2 (NF-E2-related factor 2) and Nrf1 are transcription factors that bind to AREs and activate these genes. The CellSensor ARE-bla Hep G2 cell line contains a beta-lactamase reporter gene under control of the Antioxidant Response Element (ARE) stably integrated into HepG2 cells. The activation of the report gene under culture conditions can be detected by fluorescence intensity. This cell line can be used to screen chemicals in a 1536-well plate format and to identify agonists that induce oxidative stress.
The ARE-bla cells were dispensed at 2,000 cells/5 ul/well in 1536-well black wall/clear bottom plates using a Multidrop dispenser. After the assay plates were incubated at a 37 C/5% CO2 incubator for 5 hours, 23 nL of compounds dissolved in DMSO, positive controls or DMSO only was transferred to the assay plate by a pin tool. The plates were incubated at 37 C for 16 hours. After 1 uL of LiveBLAzer B/G FRET substrate was added using a Flying Reagent Dispenser, the plates were incubated at room temperature for 2 hours, and fluorescence intensity was measured by an Envision plate reader.
On the technique in general: Quantitative high-throughput screening tests each substance at several concentrations.
Turning to `NCCO/C=C/[C@H](N)C(=O)O`, the “activation” value was 10.7% (inactive).
As for `OC[C@H]1O[C@@H]2O[C@H]3[C@H](O)[C@@H](O)[C@@H](O[C@H]4[C@H](O)[C@@H](O)[C@@H](O[C@H]5[C@H](O)[C@@H](O)[C@@H](O[C@H]6[C@H](O)[C@@H](O)[C@@H](O[C@H]7[C@H](O)[C@@H](O)[C@@H](O[C@H]1[C@H](O)[C@H]2O)O[C@@H]7CO)O[C@@H]6CO)O[C@@H]5CO)O[C@@H]4CO)O[C@@H]3CO`, the Potency result is “inactive”.
For `Cc1ncc[nH]1`, the “activation” value is -2.29% (inactive).
For `CCCCO`, the “activation” value is -2.23% (inactive).
Regarding `Oc1ccc(/C=C/c2cc(O)cc(O)c2)cc1`, the Potency is 19.3 µM (active) and 37.6 µM (active).
For the molecule `CC[C@H]1OC(=O)[C@H](C)[C@@H](O[C@H]2C[C@@](C)(OC)[C@@H](O)[C@H](C)O2)[C@H](C)[C@@H](O[C@@H]2O[C@H](C)C[C@H](N(C)C)[C@H]2O)[C@](C)(O)C[C@@H](C)CN(C)[C@H](C)[C@@H](O)[C@]1(C)O`, the “activation” value is -6.29% (inactive).
With `CO[C@@H]1[C@H](OC(=O)/C=C/C=C/C=C/C=C/C(=O)O)CC[C@]2(CO2)[C@H]1[C@@]1(C)O[C@@H]1CC=C(C)C`, the Potency is 13.7 µM (active).
On to `CC(C)[C@@H]1CC[C@@H](C)C[C@H]1O`, for which the “activation” value was 8.44% (inactive).
Still for that read-out and setting: for `CCCCCCCCCCCCCCCCCC(=O)OC[C@@H](O)[C@H]1OC[C@H](O)[C@H]1O` the value was 4.43% (inactive).
On to `CC1=CC(=O)NS(=O)(=O)O1`, for which the Potency entry is “inactive”.
For `CC1=CCC2CC1C2(C)C` (centres undefined), the “activation” value was 0.169% (inactive).
For `CC/C=C\C/C=C\C/C=C\CCCCCCCC(=O)O`, the Potency was 42.2 µM (active).
Turning to `Nc1nccs1`, the “activation” value is 2.81% (inactive).
As to `C[C@H](CCC(=O)O)[C@H]1CC[C@H]2[C@@H]3CC[C@@H]4C[C@H](O)CC[C@]4(C)[C@H]3C[C@H](O)[C@]12C`, the Potency is 66.8 µM (active).
For `C[C@H](CCC(=O)O)[C@H]1CC[C@H]2[C@@H]3[C@H](O)C[C@@H]4C[C@H](O)CC[C@]4(C)[C@H]3C[C@H](O)[C@]12C`, the “activation” value was 3.23% (inactive).
For `CC(C)CCC[C@@H](C)[C@H]1CC[C@H]2[C@@H]3CC=C4C[C@@H](O)CC[C@]4(C)[C@H]3CC[C@]12C`, the Potency was 54.5 µM (active).
On to `COC(=O)c1ccccc1O`, for which the “activation” value is 5.48% (inactive).
In the case of `Nc1ccc(N=Nc2ccccc2)c(N)n1`, the Potency was 19.3 µM (active) and 37.6 µM (active).
On the same count and under the same terms, for `Oc1cccc(O)c1O` the value was 5.96 µM (active).
Turning to `OCl`, the “activation” value was -0.67% (inactive).
Consider `O=P(O)(O)O`, for which the “activation” value was 5.22% (inactive).
Consider `C=C(C)C1CC=C(C)CC1` (centres undefined), for which the Potency result is “inactive and 1.12 mM (active)”.
For `C[Si](C)(C)O[Si](C)(C)C`, the “activation” value is 8.44% (inactive).
On the same count and under the same terms, under `OCCOCCOCCO` stands 3.55% [at 2.3 mM] (inactive).
The same measure, in the same setting: under `Cc1ccc(S(=O)(=O)NCl)cc1` stands 1.6% (inactive).
As for `O=c1n(CC2CO2)c(=O)n(CC2CO2)c(=O)n1CC1CO1` (centres undefined), the Potency is 7.5 µM (active) and 6.86 µM (active).
For the molecule `OB(O)O`, the Potency entry was “inactive”.
Regarding `ClC(Cl)Cl`, the “activation” value was -1.01% (inactive).
In the case of `CO/N=C(/C(=O)N[C@@H]1C(=O)N2C(C(=O)O)=C(COC(N)=O)CS[C@H]12)c1ccco1`, the Potency was 42.2 µM (active).
Consider `CN(CCO)CC(O)Cn1cnc2c1c(=O)n(C)c(=O)n2C` (centres undefined) (tested in a mixture with another compound), for which the “activation” value was 0.568% (inactive).
As for `Nc1ncnc2c1ncn2[C@H]1CC[C@@H](CO)O1`, the Potency entry was “inactive”.
Still for that read-out and setting: under `c1ccc2ccccc2c1` stands “inactive”; under `CC(C)(C)CC(C)(C)c1ccc(OCCO)cc1`, 37.6 µM (active); under `C=C1C(CCl)(CCl)C2(Cl)C(Cl)C(Cl)C1(Cl)C2(Cl)Cl` (centres undefined), 37.6 µM (active).
